For 39 compounds, inhibition and growth inhibition results are on record in PubChem BioAssay.

Activity calls are given as the source filed them. The rule behind the calls is not given here.

In one assay the target is L-lactate dehydrogenase (Plasmodium falciparum (isolate CDC / Honduras)) (UniProt Q27743). In words: PfLDH activity inhibition – cell lysate, 3D7 strain, counter-screen for P. falciparum growth inhibition project (AID 2304).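 Note: 0% = vehicle and 100% = reference inhibitor.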 As to conditions: P. falciparum 3D7 crude extract, LDH APAD/NBT absorbance; at 2 µM; hits give high values.
Sequence of L-lactate dehydrogenase (Plasmodium falciparum (isolate CDC / Honduras)) (Q27743 whole entry, looked up): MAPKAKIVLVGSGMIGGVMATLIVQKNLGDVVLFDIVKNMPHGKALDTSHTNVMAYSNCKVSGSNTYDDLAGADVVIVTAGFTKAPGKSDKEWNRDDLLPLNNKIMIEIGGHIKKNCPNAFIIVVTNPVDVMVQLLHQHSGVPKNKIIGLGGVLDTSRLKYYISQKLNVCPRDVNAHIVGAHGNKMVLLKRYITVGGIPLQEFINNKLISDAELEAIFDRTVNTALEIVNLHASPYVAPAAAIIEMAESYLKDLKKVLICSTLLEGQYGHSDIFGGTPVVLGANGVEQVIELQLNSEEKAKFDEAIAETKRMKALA
In the case of `Cc1[nH]c(C)c(-c2ccc(Oc3cccc(OC(F)(F)F)c3)cc2)c(=O)c1Cl`, the inhibition was -1% (inactive). With `CC1CN=C(c2ccc(NC(=O)Nc3ccc(C4=NCC(C)N4)cc3)cc2)N1` (configuration not stated), the inhibition was 0% (inactive). With `CCCCC#Cc1cnc2nc(N)[nH]c(=O)c2n1`, the inhibition is 0% (inactive). For the compound `COc1cc(Cc2cnc(N)nc2N)cc(OCCCS(=O)(=O)O)c1OC`, the inhibition was 1% (inactive). Still for that read-out and setting: the same measure for `CCCOc1ccc(CNCCCCCCNCc2ccc(OCCC)c3ccccc23)c2ccccc12`: -2% (inactive); for `NC(N)=NC(=O)Nc1ccc(Cl)c(C(F)(F)F)c1`: 3% (inactive); for `CCOC(=O)c1nc2ccc(SC3CCCCC3)cn2c1Br`: 3% (inactive).

Take `CC(C)C(=O)Nc1c(F)cc(F)cc1CCc1ccc(O)cc1`: the inhibition was 2% (inactive). As for `CC(CN=C(N)c1cccc(C(N)=NCC(C)Oc2cccc(C3CCCCC3)c2)n1)Oc1cccc(C2CCCCC2)c1` (configuration not stated), the inhibition is 2% (inactive). The same measure, in the same setting: the same measure for `CCNC(=NCc1ccccc1)NCCCCCCNC(=NCc1ccccc1)NCC`: -5% (inactive); for `COc1ccc(OC)c(CC2c3ccc(Br)c(O)c3CCN2C)c1` (configuration not stated): -7% (inactive). Turning to `CCc1ccc(Cc2cnc3nc(N)nc(N)c3c2C)cc1CC`, the inhibition is 6% (inactive). The same measure, in the same setting: the same measure for `COc1cc2c(cc1OC)C(C)(C)CN1Cc3c(c(CO)c(OC)c(OC)c3OC)CC21` (configuration not stated): 2% (inactive); for `Cc1c(Cc2ccc(C(C)C)cc2)cnc2nc(N)nc(N)c12`: 6% (inactive). On the same count and under the same terms, the same measure for `COc1ccc2c(OC)cccc2c1CNCCCCCCNCc1c(OC)ccc2c(OC)cccc12`: -5% (inactive).

With `CCCc1cc(Cc2cnc(N)nc2N)cc2c1OC(C)(C)C2`, the inhibition is -1% (inactive).

For the compound `CCOc1cc(Cc2cnc(N)nc2N)ccc1OC`, the inhibition was -1% (inactive). The same measure, in the same setting: the same measure for `CCC1=C(C[C@H]2NCCc3cc(OC)c(OC)cc32)C[C@H]2c3cc(OC)c(OC)cc3CCN2C1`: -2% (inactive). Take `CCOc1cc2ncnc(Nc3ccc(OCc4ccccc4OC)c(OC)c3)c2cc1OCC`: the inhibition is -5% (inactive).

As for `Cc1[nH]c(C)c(-c2ccc(Oc3ccc(Cl)cc3)cc2)c(=O)c1C`, the inhibition is -8% (inactive).

For the compound `CN(Cc1cnc2nc(N)nc(N)c2n1)c1ccc(C(=O)N[C@H](CCC(=O)OC(C)(C)C)C(=O)N[C@@H](CCC(=O)OC(C)(C)C)C(=O)OC(C)(C)C)cc1`, the inhibition was -6% (inactive). Still for that read-out and setting: the result for `CCCCNCc1ccc(OCc2cccc(COc3ccc(CNCCCC)cc3I)c2)c(I)c1` reads 6% (inactive); that for `CC(C)(C)c1ccc(-c2nnc(N)nc2N)cc1`, -4% (inactive).

Test system in a further assay: not listed separately
In words: inhibition of 3D7 malaria parasite growth – strain 3D7 (AID 2306).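 Note: 0% = DMSO wells and 100% = chloroquine plus artemisinin control wells.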 As to conditions: P. falciparum 3D7 erythrocytic growth, LDH absorbance, 72 h; at 2 µM; hits give high values.
For the compound `COc1ccc(Cc2cnc(N)nc2N)cc1OCCCOc1ccccc1`, the growth inhibition is 91% (active).

For `CCOC(=O)c1c(-c2ccccc2)c(C(=O)OCC)n2ccccc12`, the growth inhibition was 93% (active). The same measure, in the same setting: the result for `Cc1cc(=O)c(-c2ccc(S(=O)(=O)c3ccc(Cl)cc3)cc2)c(C)[nH]1` reads 92% (active); that for `Cc1[nH]c(C)c(-c2ccc(Oc3ccc(Cl)cc3)c(Cl)c2)c(=O)c1Br`, 97% (active). Same read-out and setting: the same measure for `COc1ccc2c(CNCCCCCCNCc3c(OC)ccc4cc(OC)ccc34)c(OC)ccc2c1`: 101% (active). Still for that read-out and setting: the result for `Cc1cc2c3c(N)nc(N)nc3ccc2n1C` reads 95% (active); that for `COc1ccc(Cc2cnc3nc(N)nc(N)c3c2C)cc1OC`, 93% (active); that for `Nc1nc(N)c2c(Oc3ccc(Cl)c(Cl)c3)cccc2n1`, 95% (active). Take `CCCCCCCN(Cc1ccc(OC(C)(C)C(=O)OCC)cc1)C(=O)Cc1ccc(F)cc1F`: the growth inhibition is 93% (active). Take `Oc1c(CNC2CCCCC2)cc(Cl)c2ccccc12`: the growth inhibition is 98% (active).

Consider `COc1ccc2c(c1CNCCCCCCNCc1c(OC)ccc3c1CCCC3)CCCC2`, for which the growth inhibition was 94% (active).

Regarding `COc1cc(Cc2cnc(N)nc2N)cc(OCCCCCCC(=O)O)c1OC`, the growth inhibition is 90% (active). Same read-out and setting: the result for `CCCCNCCOc1ccc(-c2nc(-c3ccccc3)c(-c3ccccc3)[nH]2)cc1` reads 100% (active); that for `Nc1nc(N)c2c(Sc3ccc(F)cc3)cccc2n1`, 88% (active); that for `Cc1[nH]c(C)c(-c2ccc(Oc3ccc(F)cc3)cc2)c(=O)c1Br`, 100% (active). Still for that read-out and setting: the result for `Cc1[nH]c(C)c(-c2ccc(-c3ccc(F)cc3)cc2)c(=O)c1Cl` reads 96% (active).

Turning to `Cc1[nH]c(C)c(-c2ccc(Oc3cccc(OC(F)(F)F)c3)cc2)c(=O)c1Cl`, the growth inhibition is 97% (active).

For the compound `CC1CN=C(c2ccc(NC(=O)Nc3ccc(C4=NCC(C)N4)cc3)cc2)N1` (configuration not stated), the growth inhibition was 85% (active).

In the case of `CCCCC#Cc1cnc2nc(N)[nH]c(=O)c2n1`, the growth inhibition is 89% (active). The same measure, in the same setting: the result for `COc1cc(Cc2cnc(N)nc2N)cc(OCCCS(=O)(=O)O)c1OC` reads 88% (active); that for `CCCOc1ccc(CNCCCCCCNCc2ccc(OCCC)c3ccccc23)c2ccccc12`, 101% (active); that for `NC(N)=NC(=O)Nc1ccc(Cl)c(C(F)(F)F)c1`, 100% (active). For the compound `CCOC(=O)c1nc2ccc(SC3CCCCC3)cn2c1Br`, the growth inhibition is 86% (active). Turning to `CC(C)C(=O)Nc1c(F)cc(F)cc1CCc1ccc(O)cc1`, the growth inhibition is 90% (active). The same measure, in the same setting: the same measure for `CC(CN=C(N)c1cccc(C(N)=NCC(C)Oc2cccc(C3CCCCC3)c2)n1)Oc1cccc(C2CCCCC2)c1` (configuration not stated): 90% (active). Same read-out and setting: the result for `CCNC(=NCc1ccccc1)NCCCCCCNC(=NCc1ccccc1)NCC` reads 96% (active). Take `COc1ccc(OC)c(CC2c3ccc(Br)c(O)c3CCN2C)c1` (configuration not stated): the growth inhibition is 98% (active). Regarding `CCc1ccc(Cc2cnc3nc(N)nc(N)c3c2C)cc1CC`, the growth inhibition was 97% (active).

As to `COc1cc2c(cc1OC)C(C)(C)CN1Cc3c(c(CO)c(OC)c(OC)c3OC)CC21` (configuration not stated), the growth inhibition is 95% (active).

`Cc1c(Cc2ccc(C(C)C)cc2)cnc2nc(N)nc(N)c12`: the growth inhibition was 97% (active).

As to `COc1ccc2c(OC)cccc2c1CNCCCCCCNCc1c(OC)ccc2c(OC)cccc12`, the growth inhibition was 92% (active). Take `CCCc1cc(Cc2cnc(N)nc2N)cc2c1OC(C)(C)C2`: the growth inhibition is 89% (active).

In the case of `CCOc1cc(Cc2cnc(N)nc2N)ccc1OC`, the growth inhibition is 88% (active). As to `CCC1=C(C[C@H]2NCCc3cc(OC)c(OC)cc32)C[C@H]2c3cc(OC)c(OC)cc3CCN2C1`, the growth inhibition is 102% (active). Still for that read-out and setting: the same measure for `CCOc1cc2ncnc(Nc3ccc(OCc4ccccc4OC)c(OC)c3)c2cc1OCC`: 97% (active); for `Cc1[nH]c(C)c(-c2ccc(Oc3ccc(Cl)cc3)cc2)c(=O)c1C`: 96% (active). For `CN(Cc1cnc2nc(N)nc(N)c2n1)c1ccc(C(=O)N[C@H](CCC(=O)OC(C)(C)C)C(=O)N[C@@H](CCC(=O)OC(C)(C)C)C(=O)OC(C)(C)C)cc1`, the growth inhibition was 85% (active). Still for that read-out and setting: the same measure for `CCCCNCc1ccc(OCc2cccc(COc3ccc(CNCCCC)cc3I)c2)c(I)c1`: 87% (active); for `CC(C)(C)c1ccc(-c2nnc(N)nc2N)cc1`: 92% (active).
